Data reported in PubChem BioAssay (NCI).
This is part of a sample that, as a whole, favours compounds with a hit. Of some 79,000 tested, about 15% had one in any assay. Values without a mark were called inactive. The source made the active and inactive calls. Cut-off read from the data, not from the text of the source: active = growth inhibition above about 70%; inactive = the rest.

Legend:
[1] = NCI Yeast Anticancer Drug Screen. Data for the rad50 strain (AID 155);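 note: 0% = growth of vehicle-only cultures of the same strain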; conditions: S. cerevisiae rad50 strain growth inhibition, stronger effect = higher value
Summary of the method: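 Relative growth inhibition (compound vs vehicle) was measured in yeast with a defined repair-gene alteration.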

[2] = NCI Yeast Anticancer Drug Screen. Data for the mec2-1 strain (AID 157); conditions: S. cerevisiae mec2-1 strain, stronger effect = higher value
Summary of the method: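 Strain: mec2-1 (DNA repair/cell cycle alteration). Compound exposure, then growth measured; inhibition expressed relative to vehicle.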

[3] = NCI Yeast Anticancer Drug Screen. Data for the sgs1 mgt1 strain (AID 161);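 note: 0% = growth of cultures given vehicle only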; conditions: S. cerevisiae sgs1 mgt1 strain, stronger effect = higher value
Summary of the method: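 Inhibition of yeast growth, normalised to vehicle-treated controls, is reported for a strain bearing genetic alterations in DNA damage repair.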

[4] = NCI Yeast Anticancer Drug Screen. Data for the cln2 rad14 strain (AID 165);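 note: 0% = growth equal to vehicle treated cultures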; conditions: S. cerevisiae cln2 rad14 strain, stronger effect = higher value
Summary of the method: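 Compounds are applied to the cln2 rad14 yeast strain, and growth is then compared with that of vehicle-treated cultures to give inhibition.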

[5] = NCI Yeast Anticancer Drug Screen. Data for the bub3 strain (AID 167); conditions: S. cerevisiae bub3 mutant strain, stronger effect = higher value
Summary of the method: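 Screening used yeast with an engineered genetic alteration affecting cell cycle control. Compound-exposed cultures were compared with vehicle cultures, and reduced growth was taken as inhibition.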

[6] = NCI Yeast Anticancer Drug Screen. Data for the mlh1 rad18 strain (AID 175); conditions: S. cerevisiae mlh1 rad18 strain growth inhibition, stronger effect = higher value
Summary of the method: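 Read-out is yeast growth inhibition, calculated against vehicle-only controls. The compound was applied to a strain engineered with DNA damage repair alterations.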

[7] = at 5.0 µM (retest, dose inferred, filed as 0.5)
[8] = at 50.0 µM (retest, dose inferred, filed as 5.0)

Compound | growth inhibition [1, 7] | growth inhibition [1, 8] | growth inhibition ([1]; at 50.0 µM) | growth inhibition [2, 7] | growth inhibition [2, 8] | growth inhibition ([2]; at 50.0 µM) | growth inhibition [3, 7] | growth inhibition [3, 8] | growth inhibition ([3]; at 50.0 µM) | growth inhibition [4, 7] | growth inhibition [4, 8] | growth inhibition ([4]; at 50.0 µM) | growth inhibition [5, 7] | growth inhibition [5, 8] | growth inhibition ([5]; at 50.0 µM) | growth inhibition [6, 7] | growth inhibition [6, 8] | growth inhibition ([6]; at 50.0 µM)
CC(=O)Oc1ccc(N2C(=O)C=CC2=O)cc1 | 86% (active) | 99% (active) | 98.8% (active) | 81% (active) | 100% (active) | 99.1% (active) | 67% | 99% (active) | 52% | 56% | 100% (active) | 54.2% | 87% (active) | 99% (active) | 99% (active) | 41% | 100% (active) | 52.5%
Cc1ccc(-c2c(N)[n+]([O-])c3ccccc3[n+]2[O-])cc1 | 34% | 95% (active) | 99.3% (active) | 32% | 99% (active) | 99.3% (active) | 47% | 100% (active) | 99.2% (active) | 46% | 98% (active) | 98.3% (active) | 54% | 99% (active) | 99.2% (active) | 81% (active) | 99% (active) | 99% (active)
Oc1ccc(Cl)cc1-c1ccccc1 | -1% | 86% (active) | 94.1% (active) | -15% | 83% (active) | 97% (active) | -13% | 76% (active) | 90.2% (active) | -48% | 68% | 74.2% (active) | 1% | 68% | 94.7% (active) | 11% | 91% (active) | 91.7% (active)
CC(=O)Nc1ccc(/C=C2/NC(=S)N(/C=C3\C(=O)Oc4ccccc4C3=O)C2=O)cc1 | -10% | 50% | 70.7% (active) | -19% | 60% | 76.5% (active) | -6% | 29% | 78.7% (active) | -15% | 64% | 86% (active) | -12% | 36% | 67.2% | -9% | 44% | 76.2% (active)
CCCCCCCCCCOC1C(C(O)CNCCCN(C)C)OC2OC3(CCCCC3)OC21 (configuration not stated) | 1% | 97% (active) | 91.9% (active) | -27% | 98% (active) | 93.2% (active) | 7% | 98% (active) | 91% (active) | 21% | 97% (active) | 90.3% (active) | -24% | 98% (active) | 89% (active) | 5% | 97% (active) | 90.2% (active)
COc1ccc2c(c1)CC1c3c(ccc(OC)c3O)CC2N1C (configuration not stated) | -15% | 56% | 86.7% (active) | -44% | 37% | 91.3% (active) | -6% | 59% | 93.7% (active) | -24% | 52% | 92.5% (active) | -4% | 75% (active) | 92% (active) | -55% | 61% | 89.5% (active)
C=C(CN1CCOCC1)C(=O)c1ccccc1 | -23% | 66% | 74.5% (active) | 18% | 80% (active) | 90.2% (active) | 8% | 73% (active) | 85.5% (active) | -16% | 24% | 60.9% | 3% | 72% (active) | 91% (active) | -13% | 92% (active) | 95% (active)
CNc1cc(SC)nc(N)n1 | 3% | -7% | 89.7% (active) | -2% | -3% | 94.3% (active) | 1% | -9% | 92.8% (active) | -1% | 0% | 91.8% (active) | -1% | -1% | 75.4% (active) | 0% | -4% | 95% (active)
CCn1cnc2[nH]cc(C#N)c2c1=O | -150% | 13% | 7.7% | -50% | -40% | -15.1% | -64% | -33% | 5.6% | -54% | -46% | 34.2% | -67% | -59% | -19.2% | -123% | -86% | 36.7%
O=C(CCc1c[nH]c2ccccc12)c1ccccc1O | 2% | 5% | 17.5% | -1% | 14% | 22.1% | 5% | 16% | 59.3% | -13% | -18% | -21.4% | 2% | 14% | 73.8% (active) | -5% | 12% | 43.4%
COC(=O)CCC(C)C1CCC2C3CCC4CC(SC(=N)N)CCC4(C)C3CC(O)C12C (configuration not stated) | 95% (active) | 99% (active) | 99.1% (active) | 23% | 99% (active) | 99.7% (active) | 98% (active) | 99% (active) | 99.7% (active) | 63% | 99% (active) | 99.2% (active) | 99% (active) | 99% (active) | 99.3% (active) | 84% (active) | 99% (active) | 99.4% (active)
CCc1cccc(C(C)(C)C)c1NC(=S)/N=C/C(C(=O)c1ccccc1)=C(\O)c1ccccc1 | -4% | 70% (active) | 77.2% (active) | -11% | 66% | 55.3% | -10% | 43% | 68.9% | -13% | 45% | 48.1% | -12% | 48% | 80.3% (active) | -4% | 65% | 75.6% (active)
CN(C)CCCC(C#N)(CCCN(C)C)c1ccccc1 | 15% | -2% | 15% | -1% | 5% | -2.05% | 6% | 0% | 10.6% | -2% | 6% | -51.6% | -3% | -1% | -18.5% | -3% | 8% | 31.4%
NC1c2ccccc2-c2ccc([N+](=O)[O-])cc21 (configuration not stated) | 12% | -2% | 40% | 4% | -24% | -7.35% | 4% | 35% | 26.6% | -24% | -4% | -9.3% | 1% | 3% | -12.2% | 14% | 38% | 39.9%
c1ccc([Si](C[CH2][Sn]([c]2ccccc2)([c]2ccccc2)[c]2ccccc2)(c2ccccc2)c2ccc([Si](C[CH2][Sn]([c]3ccccc3)([c]3ccccc3)[c]3ccccc3)(c3ccccc3)c3ccccc3)cc2)cc1 | 99% (active) | 98% (active) | 77.3% (active) | 99% (active) | 99% (active) | 89.5% (active) | 100% (active) | 98% (active) | 71.9% (active) | 99% (active) | 98% (active) | 83.8% (active) | 99% (active) | 98% (active) | 97.6% (active) | 99% (active) | 98% (active) | 73.1% (active)
CCOC(=O)c1[nH]c(Br)c(-c2ccc(OC)c(OC)c2)c1Br | 1% | 98% (active) | 92.1% (active) | -8% | 97% (active) | 63.5% | 1% | 98% (active) | 97.2% (active) | 26% | 99% (active) | 88.8% (active) | -2% | 99% (active) | 88% (active) | 8% | 97% (active) | 94.2% (active)
CCC12C=CCN3CC[C@@]4(c5cc([C@@]6(C(=O)OC)C[C@@H]7CN(CCc8c6[nH]c6ccccc86)C[C@](O)(CC)C7)c(OC)cc5N(C)[C@H]4[C@@](O)(C(=O)OC)[C@@H]1OC(=O)CCCCCCCCCCCN1C(=O)C=CC1=O)[C@H]32 (some centres not stated) | 16% | 98% (active) | 88.5% (active) | 42% | 99% (active) | 92.4% (active) | 35% | 98% (active) | 92.7% (active) | 16% | 95% (active) | 90.5% (active) | -23% | 96% (active) | 91% (active) | 32% | 98% (active) | 91.5% (active)
OC(c1ccccc1)(c1ccccc1)C(F)(Cl)Cl | 1% | 10% | 52.2% | 0% | 58% | 94.8% (active) | -4% | 15% | 64.4% | 1% | 17% | 92.9% (active) | -14% | 9% | 98.5% (active) | -2% | 37% | 39.5%
COc1ccc(C2c3cc4c(cc3OC(C)(O)C2C)OCO4)cc1 (configuration not stated) | 5% | 94% (active) | 98.8% (active) | 8% | 94% (active) | 95.4% (active) | 8% | 92% (active) | 92% (active) | 8% | 84% (active) | 97.5% (active) | -2% | 96% (active) | 98.3% (active) | -2% | 93% (active) | 98.5% (active)
